Bioassay records as filed in PubChem.
This is a sample that favours compounds with a hit; in the whole collection about 2.8% have one here.
TGFb inhibitor – TGF-b pathway inhibition | HepG2 CAGA-GFP TGF-b/SMAD3 reporter, GFP fluorescence, 18 h; TGF-beta stimulated, 500 pg/mL final | Potency, µM (series often up to 46.1 µM), usual class: inhibitors | 410,000 tested, 1.2% active | AID 588855; further: nearly all actives have a fitted effect of over 65% in size
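Inhibition was scored as loss of TGF-beta-induced (500 pg/mL final, 18 hours, 37 degrees C) GFP in HEPG2 cells carrying a CAGA-GFP reporter, in DMEM with 1% FBS. Well GFP was summed per cell; Activity was normalised to unstimulated and stimulated DMSO wells, then concentration-response fitting.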
CtBP-E1A inh – blocks the CtBP interaction with E1A. AlphaScreen GST-E1A/His-CtBP binding, 1536-well; hits give low values. 340,000 tested, 0.49% active. activity change, % (concentration not given with the values). AID 651724; in the data active means activity change below about -65%; inconclusive means mostly about -30% to -63%
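Steps: dispense buffer (Tris pH 8.0, NaCl 300 mM, TCEP 1 mM, BSA, Tween 20); add 5X protein mix (GST-E1A, His-CtBP, 125 nM each); pin 23 nL compound; 2 h at 37 °C, dark; add 5X beads (50 ug/mL); 1 h; read.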
ATXN2 expr inh – ATXN2 expression inhibition | HEK-293 ATXN2-luciferase reporter, luminescence, 24 h | Potency, µM (series often up to 57 µM), most hits filed as inhibitors | 360,000 tested, 0.72% active | AID 1745845; further: nearly all actives have a fitted effect of over 55% in size
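qHTS (up to 57 uM final) was run with 24 h compound exposure of reporter cells at 37 °C. Each well was multiplexed: SteadyGlo luminescence measured ATXN2-luciferase expression after a fluorogenic Gly-Phe-AFC viability readout (25 uM final).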
ATXN viability – reduces viability in counter-screen for ATXN expression inhibitors; S2 cells (HEK-293 line with an ATXN2-luciferase reporter) viability, CellTiter-Fluor protease fluorescence, 24 h; Potency, µM (highest dose often 56.7 µM), actives largely listed as cytotoxic; AID 651635; 400,000 tested, 0.49% active; further: nearly all actives have a fitted effect of over 40% in size
Six1-Eya2 blk – inhibitors of human Six1/Eya2 interaction; Q15475+O00167; AlphaScreen GST-Six1/His-Eya2 binding, biochemical; hits give low values; activity change, % (concentration not given with the values); 360,000 tested, 0.56% active; in the data active means activity change below about -65%; inconclusive means mostly about -30% to -63%
Target sequence (O00167 whole entry, looked up): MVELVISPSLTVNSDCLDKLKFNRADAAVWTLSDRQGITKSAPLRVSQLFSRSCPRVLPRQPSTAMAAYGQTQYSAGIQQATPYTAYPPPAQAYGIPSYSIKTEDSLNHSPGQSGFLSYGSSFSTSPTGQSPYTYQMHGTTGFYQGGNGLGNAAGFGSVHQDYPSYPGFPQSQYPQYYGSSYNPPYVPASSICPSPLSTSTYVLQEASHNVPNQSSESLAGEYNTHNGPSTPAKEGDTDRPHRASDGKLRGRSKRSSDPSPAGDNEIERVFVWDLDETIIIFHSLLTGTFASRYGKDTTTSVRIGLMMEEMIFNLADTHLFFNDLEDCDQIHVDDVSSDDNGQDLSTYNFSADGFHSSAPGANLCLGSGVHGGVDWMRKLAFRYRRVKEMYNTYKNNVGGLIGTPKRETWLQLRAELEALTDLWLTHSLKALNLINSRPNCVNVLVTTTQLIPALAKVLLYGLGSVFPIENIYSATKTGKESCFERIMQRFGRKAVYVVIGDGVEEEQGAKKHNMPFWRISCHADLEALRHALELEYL
Target sequence (Q15475 whole entry, looked up): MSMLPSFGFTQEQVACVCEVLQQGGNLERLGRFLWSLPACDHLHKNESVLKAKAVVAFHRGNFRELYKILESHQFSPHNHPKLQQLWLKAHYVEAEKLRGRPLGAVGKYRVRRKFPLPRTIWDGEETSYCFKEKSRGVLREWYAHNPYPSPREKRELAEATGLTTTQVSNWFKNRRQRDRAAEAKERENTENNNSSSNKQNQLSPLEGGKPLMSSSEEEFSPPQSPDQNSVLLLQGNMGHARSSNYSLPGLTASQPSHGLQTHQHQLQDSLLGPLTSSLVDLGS
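AlphaScreen with GST-Six1 and His-Eya2 (5X mix: 250 nM and 500 nM), glutathione donor and nickel acceptor beads; buffer 50 mM Tris pH 8.0, 300 mM NaCl, 1 mM TCEP; 1 h at 37 C in the dark.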
HepG2 viability – HepG2 cytotoxicity, counter-screen for TGF-b inhibitors | HepG2 CAGA-GFP viability, ATP luminescence, 18 h | Potency, µM (doses to about 46.1 µM), usual class: cytotoxic | 410,000 tested, 0.76% active
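CellTiter-Glo luminescence gave cytotoxicity after 18 hours at 37 degrees C. The cells were HepG2 CAGA-GFP in 1% FBS DMEM, stimulated with 500 pg/mL TGF-beta after compound addition. %Activity was normalised to no-cell wells (complete cell-killing) and DMSO (no toxicity), and curves were fitted and classified.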
A number is an active result; ! = not confirmed by another sample. Unless noted, the call rests on the fitted dose curve; in most records, active means well fitted curve in the direction sought with a large enough effect; inconclusive means small, poorly fitted or top-dose-only effect, or another doubt; inactive means no such curve, though single readings can be large; an effect the other way counts as inactive or inconclusive.

Screening O=c1oc2c(O)cccc2cc1-c1nc2ccccc2[nH]1 returned TGFb inhibitor inactive, CtBP-E1A inh inactive, ATXN2 expr inh inactive, Six1-Eya2 blk inactive and HepG2 viability inactive.
For CC[C@@]1(O)C(=O)OCc2c1cc1n(c2=O)Cc2c-1nc1ccccc1c2/C=N/OC(C)(C)C the results were ATXN2 expr inh 0.0005µM and ATXN viability inactive.
Screening Nc1nc(-c2ccccc2)c(N=Nc2cccc3ccccc23)s1 returned TGFb inhibitor 11.2µM, CtBP-E1A inh -93.3, ATXN2 expr inh inactive, ATXN viability inconclusive, Six1-Eya2 blk -78.1 and HepG2 viability inactive.
CCCCCCCCCCOC(=O)Cn1c(COc2ccc(OC)cc2)[n+](C)c2ccccc21 was read as TGFb inhibitor 10µM, CtBP-E1A inh inactive, ATXN2 expr inh inconclusive, ATXN viability inconclusive, Six1-Eya2 blk inactive and HepG2 viability 11.2µM!.
For Cc1nc(NC2=NCN(CCCN3CCOCC3)CN2)nc2c(C)cccc12 the results were TGFb inhibitor 15.8µM, CtBP-E1A inh inactive, ATXN2 expr inh inconclusive, ATXN viability inconclusive, Six1-Eya2 blk inconclusive and HepG2 viability inactive.
For COc1ccc(-c2onc(C)c2C)cc1S(=O)(=O)N(C)Cc1ccccc1 the results were TGFb inhibitor inconclusive and HepG2 viability inactive.
Cn1c(=O)c(F)c(Nc2ccc(I)cc2F)c2c(=O)n(C[C@@H](O)CO)cnc21 was read as ATXN2 expr inh inactive.
Cc1ccc(Cl)cc1NC(=O)CN1C(=O)c2ccccc2Sc2ncccc21 was read as TGFb inhibitor inactive, ATXN2 expr inh inactive, ATXN viability inconclusive and HepG2 viability inactive.
For CN1CCN(c2ccc(NC(=O)COc3cccc4ccccc34)cc2)CC1 the results were TGFb inhibitor inactive, CtBP-E1A inh inactive, ATXN2 expr inh inactive, ATXN viability inactive, Six1-Eya2 blk inactive and HepG2 viability inactive.
`Cc1ccc(C=Nc2ccc(N(C)C)cc2)o1` gave TGFb inhibitor inconclusive, CtBP-E1A inh -68, ATXN2 expr inh inactive, ATXN viability inactive, Six1-Eya2 blk inconclusive and HepG2 viability inactive.
Screening O=[N+]([O-])c1ccc(N=Nc2c(Cl)cc(O)cc2Cl)cc1 returned TGFb inhibitor 1.12µM, ATXN viability inconclusive, Six1-Eya2 blk inconclusive and HepG2 viability 3.16µM.
`COc1ccc2nc(C)cc(N/N=C/c3ccc(F)cc3)c2c1` gave TGFb inhibitor 4µM, CtBP-E1A inh inactive, ATXN2 expr inh inconclusive, ATXN viability inconclusive, Six1-Eya2 blk inactive and HepG2 viability 5µM.
For CCCCCCN1C[C@H](n2cc(-c3ccc(F)cc3)nn2)[C@@H](O)C[C@@H]1c1ccc(OC)cc1 the results were TGFb inhibitor inconclusive, CtBP-E1A inh inactive, ATXN2 expr inh inactive, ATXN viability inactive, Six1-Eya2 blk inactive and HepG2 viability inactive.
`CC(=O)c1ccc(F)c(-c2cc(C)cc3c2OC(CNC(=O)Cn2nc(C)nc2C)C3)c1` (stereo not drawn) gave ATXN viability inactive.
For Cc1ccc(-c2csc3ncnc(SCC(=O)O)c23)cc1 the results were TGFb inhibitor inactive, CtBP-E1A inh inactive, ATXN2 expr inh inactive, ATXN viability inactive, Six1-Eya2 blk inactive and HepG2 viability inactive.
Screening O=C(N/N=C/c1cccc([N+](=O)[O-])c1O)c1cccs1 returned TGFb inhibitor inconclusive, CtBP-E1A inh inactive, ATXN2 expr inh inconclusive, ATXN viability inconclusive, Six1-Eya2 blk -91.3 and HepG2 viability inactive.
`COc1ccc(C2=Nn3c(nnc3-c3cc(C)[nH]n3)SC2)cc1` gave TGFb inhibitor inactive, CtBP-E1A inh inconclusive, ATXN2 expr inh inactive, ATXN viability inactive, Six1-Eya2 blk -76.7 and HepG2 viability inactive.
Screening CC(C)(C)c1ccccc1OCCOCCNCc1ccccc1 returned TGFb inhibitor 25µM, CtBP-E1A inh inactive, ATXN2 expr inh inactive, ATXN viability inconclusive, Six1-Eya2 blk inactive and HepG2 viability inactive.
